Hits are enriched below; roughly 12% of the tested compounds scored in any of these assays.
Sfp PPTase inh = inhibitors of Bacillus subtilis Sfp phosphopantetheinyl transferase; Q9F4F7; Biochemical Sfp PPTase activity, qHTS; Potency, µM, without a hit: largest response in the series, negative = inhibition, hits mostly inhibitors; 3.5% of 310,000 active; AID 1490;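 note: the enzyme is Sfp with the accession as filed and its product quenches rhodamine fluorescence; 0% = enzyme reaction without inhibitor and -100% = no enzyme wells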
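With Hepes-Na pH 7.6 buffer containing 10 mM MgCl2, Sfp (15 nM) modified BHQ-2-YbbR (12.5 uM) using rhodamine-CoA (5 uM). Two reads 30 minutes apart at 525/598 nm yielded each well's rate.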
HP1b chromo inh = HP1-beta chromodomain-methylated histone interaction inhibition; Potency, µM (top dose mostly 114 µM), inactives show at the top dose activity change, negative = inhibition, hits mostly inhibitors; 0.56% of 390,000 active; AlphaScreen HP1-beta / biotin-H3K9me3 peptide binding; P83916; note: nearly all actives have a fitted effect of over 70% in size
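Compound inhibition of the preformed complex between 50 nM HP1-beta and 50 nM biotinylated H3K9me3 peptide was read by AlphaScreen. Buffer was PBS pH 7.4 with 0.01% Tween-20. Incubations ran 30 min at room temperature, with 10 ug/mL donor/acceptor beads.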
G9a inh = G9a (human) methyltransferase inhibition | AID 504332 | Potency, µM (top dose mostly 102 µM), for inactives: at the highest dose activity, negative = inhibition, usual class: inhibitors | G9a H3K9 monomethylation, AlphaScreen, 2 h | 8.8% of 350,000 active; note: % is set by controls: 0 for no effect and ±100 for the full control effect; nearly all actives have a fitted effect of over 75% in size
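Step 1: enzyme (final 20 nM) with compound, 15 min RT. Step 2: substrate peptide 500 nM and SAM 20 uM, 2 h RT. Step 3: anti-H3K9me1 antibody and AlphaScreen beads, 10 min, then plate read.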
JMJD2A Tudor = inhibitors of human JMJD2A Tudor domain; AlphaScreen JMJD2A-Tudor / H3K4me3 peptide binding; Potency, µM (highest dose often 114 µM), inactives show at the highest dose activity change, negative = inhibition, usual class: inhibitors; O75164; 4.4% of 390,000 active; note: % is set by controls: 0 for no effect and ±100 for the full control effect; nearly all actives have a fitted effect of over 50% in size
BAZ2B inh = inhibitors of human BAZ2B bromodomain | Q9UIF8 | AlphaScreen BAZ2B-H3K14Ac peptide displacement | Potency, µM (doses to about 114 µM), inactives show at the highest dose activity change, negative = inhibition, hits mostly inhibitors | 4.4% of 360,000 active; note: % is set by controls: 0 for no effect and ±100 for the full control effect; nearly all actives have a fitted effect of over 60% in size
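AlphaScreen displacement of biotin-H3(5-23)K14Ac peptide (50 nM final) from BAZ2B (50 nM final) in PBS pH 7.4, 0.01% Tween-20; complex preformed 30 min RT, then compounds (top 110 uM) 30 min RT, beads 20 min dark.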
PLK1 PBD inh = PLK1 (human) polo-box domain binding inhibition; Plk1 PBD binding of FITC phosphopeptide, fluorescence polarization; P53350; AID 720504; 2.8% of 360,000 active; Potency, µM, without a hit: max response, negative = inhibition, hits mostly inhibitors; note: series mostly up to about 57 µM; % is set by controls: 0 for no effect and ±100 for the full control effect; nearly all actives have a fitted effect of over 65% in size
Starred values were filed as active, the others as inactive; ? = inconclusive; / = no result shown; [ ] = another dose, or the depositor's remark. Calls come from the whole dose curve; as a rule, active = well fitted curve in the direction sought with a large enough effect; inconclusive = small, poorly fitted or top-dose-only effect, or another doubt; inactive = no such curve, though single readings can be large; an effect the other way counts as inactive or inconclusive. Potency is the fitted concentration of half-maximal effect.

SMILES | Sfp PPTase inh | HP1b chromo inh | G9a inh | JMJD2A Tudor | BAZ2B inh | PLK1 PBD inh
CCc1nc2ccc(C(=O)Nc3cccc(OCC(=O)N(C)C)c3)cn2c1N(C)C(=O)c1cccc(OC)c1 | / | / | / | / | / | -3.1%
NNC(=O)CSc1c(-c2ccccc2)c2cc(Cl)ccc2[nH]c1=O | 5.0% | 34.1% | 5.9%[2.33 µM] | -7.7% | -11.5% | -26.4%
Cc1cc(OCC(=O)N(Cc2ccc(N(C)C)cc2)CC2CCCO2)ccc1Cl (stereo not given) | / | ? | 12.6µM* | 35.5µM* | 28.2µM* | /
CCOC(=O)c1cc(-c2ccc(N3CCOCC3)cc2)nn1-c1ccccc1 | -10.4% | -16.6% | -7.6% | -34.3% | ? | -9.2%
COc1ccc(/C(O)=C2/C(=O)C(=O)N(CC3CCCO3)C2c2ccc(O)c(OC)c2)cc1 (stereo not given) | 1.8% | -17.9% | 50.1µM* | -26.1% | -6.1% | -17.0%
COc1ccc([C@]23Cc4cc(OC)c(OC)cc4C(O2)c2c(c4ccccc4oc2=O)O3)cc1 | -19.2% | / | ? | / | 10µM* | /
CCOC(=O)C(C)C(C)=O (stereo not given) | / | 21.1% | 1.2%[0.501 µM] | -24.1% | -1.4% | -9.7%
COc1cc2c3nnc(-c4ccc(F)cc4)c-3cn(Cc3cccc(C)c3)c2cc1OC | 7.6% | 22.2% | 20.3%[59 µM] | -20.0% | 2.4% | ?
Fc1ccccc1Cc1nnc2n1N=C(c1ccc(Cl)cc1)CS2 | 8.9% | 39.0% | 5.0%[59 µM] | 6.2% | 10.3% | -1.3%
C[C@H](NC(=O)c1ccco1)C(=O)Nc1nc(-c2ccccn2)cs1 | / | 30.5% | / | 44.7µM* | / | -12.2%
O=[N+]([O-])c1ccc(-c2ccc(/C=N/n3cnnc3)o2)c(Br)c1 | -0.7% | 3.6% | 50.1µM* | ? | ? | -19.3%
Cc1nccc(-c2cccc(N/N=C(\C#N)C(=O)c3ccccc3)c2)n1 | 2.5% | -5.4% | ? | ? | -28.0% | -11.1%
Cc1cc2c(=O)n(C)c(SCC(=O)Nc3cccc(O)c3)nc2s1 | 1.9% | -3.5% | ? | -20.3% | 3.1% | ?
O=C(NNc1cc(C(F)(F)F)ccc1Cl)c1ccc(=O)[nH]c1 | 56.2µM* | 2.1% | -32.3% | -14.0% | 4.3% | -21.3%
CCn1c(SCC(O)c2ccccc2)nnc1-c1ccccc1 (stereo not given) | 19.2% | 9.6% | 5.4%[59 µM] | -21.8% | 2.6% | 1.1%
COc1ccc(C2C=C(c3ccc(C)c(C)c3)Nc3ncnn32)c(OC)c1OC (stereo not given) | 7.3% | 47.3% | 50.1µM* | -27.5% | -23.7% | -13.1%
CC1=NN(c2ccc(C)cc2C)C(=O)C1C(c1ccccc1)C1C(=O)N(c2ccc(C)cc2C)N=C1C (stereo not given) | -8.9% | -0.9% | ? | ? | 56.2µM* | 18.9µM*
COC(=O)/C=C1\OC(c2ccccc2)c2ccccc21 (stereo not given) | / | / | / | / | / | -10.0%
Cc1cccc(N(Cc2cc(=O)[nH]c3ccccc23)C(=O)C(C)C)c1 | 23.4% | 50.6% | 9.2% | -3.7%[11.4 µM] | -1.4% | -6.5%
N#Cc1ccc(C(=O)Nc2ccc3ccccc3c2)cc1 | 7.9% | -19.1% | 44.7µM* | -19.3% | -2.3% | -12.0%
COc1cccc(CN2c3ccccc3-c3nc(SCC(=O)Nc4cccc(C)c4)ncc3S2(=O)=O)c1 | / | 5.2% | -1.4%[59 µM] | -20.5% | -1.4% | /
COc1ccc(/C=C2\SC(=O)NC2=S)cc1OC | 25.1µM* | ? | 6.31µM* | 79.4µM* | 39.8µM* | 26.7µM*
